Results from the supplement of paper PMC6555819.

What follows are sequences tested on RXRa homodimer (NR concentration 180 nM) (assay: PBM binding z-score (relative to random genomic background probes); higher = stronger binding; sequences stand for … in GC…GCGATTGACAGCGTAGAATGAAGG).
How it was run: (§1)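 Random background probes are the reference for binding z-scores. These scores derive from regression-normalized fluorescence on custom Agilent 4×180K protein-binding microarrays incubated 1 h with ligand-free nuclear receptor dimers. Binding was detected with antibodies against each partner (one per run).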

First: CCTTACGGGTCACTGACAGGTTAAAGCATTTGGA
Second: GATACAGGGACAAGGCCAGAGTACGCGTATTGAT
The PBM binding z-score of the first is higher: 5.63 for the first, 0.00121 for the second.

Compared with CGTCCTAGGTCAAGGTCAGTGAAAGAGACTCGAA, CCTACTGAGCCAAAGGTCATTGATTCCAATGCTC is higher in PBM binding z-score: 4.55 for the first, 5.76 for the second.

First: CATACAGGGTCAGCCAGGCCAGAGTAGGGACGGC
Second: GGAATGAGGGCAAAGTTGATAGCATCTGTCGACG
The PBM binding z-score of the first is higher: 4.58 for the first, 2.31 for the second.

Going from CCGAGTAGGTTATCGGGCATTCAGGCAACGGTGA to TAATATAGGTAAATGCTAGGTGAAAGTCCGATCT, the PBM binding z-score rises from 0.45 to 0.568.

Compared with CCTTACGGGTCACGATGTTATAGCACGACGAGCG, GCAGACAGCTGAAACGCAGGTAACTCAGGGTGGC is lower in PBM binding z-score: 5.71 for the first, -0.453 for the second.

Compared with TCAATGAGGTTATAAGATCAGGGAACGTTGCAAA, CCTAACGGGTCACTGACAGGTTATAGCATTTGGA is higher in PBM binding z-score: 2.19 for the first, 4.09 for the second.

Going from CGTCCAAAGTCAATGCTAGGTCAGTGAAAGCATT to TCATATAGGTAAACAGGTGAAAGTTCGTAAGTTA, the PBM binding z-score rises from 0.344 to 2.31.

Going from ACAGACAGGTAATGAAGGTAACTCAGGCTATCAT to TCAGACAGGTGAAGGTAATTCAGGTACGCAGTCG, the PBM binding z-score rises from 0.59 to 1.08.

Going from CGAACTAGGTCAAGAGGTCAAAGTCCGCTTCCCG to CCTCGGAGGACAACAGGAGGTCGGAGCTGCCAGA, the PBM binding z-score falls from 8.43 to 0.223.

Going from AGAATGAGGTTATACGTAGATCAGGAAAGAAAGT to GCGACTGGGTCAAAGCAGGTTACCATAAGGTTGG, the PBM binding z-score rises from 2.25 to 3.11.

First: CATACAGGGTCAGGTAGGCCAGAGTAGGGACGGC
Second: TCTAGTTGGTCACGGAGGCCACACACGACGGGTA
The PBM binding z-score of the first is higher: 4.12 for the first, 1.06 for the second.

Going from ACAGACAGGTGATGAAGGTAAGTCAGGCTATCAT to GCTTGTAGATCTAGGTTAAGAAAGACTAAGCTAA, the PBM binding z-score falls from 0.248 to -0.074.

Compared with ACAGACAGGTGATGAAGGTAACACAGGCTATCAT, GCGACTGGGGCATCAGCAGGTTACCCTAACTTAA is lower in PBM binding z-score: 0.817 for the first, 0.381 for the second.

First: CGTCCAAGGTCAGCAGGTCTGTGAAAGCGACGTG
Second: ATCTCTAGGAAAGACTCAGTTCAGTGAAGAACGC
The PBM binding z-score of the first is higher: 3.69 for the first, -0.107 for the second.

Compared with CAAACTCGGTCACCGGAAGGTCAAAGTCCGCATG, TCATATACGTAAACAGGTGAAAGTCCGTAAGTTA is lower in PBM binding z-score: 4.82 for the first, 0.88 for the second.

Compared with ATATGTAGGTTAGCTGGGGTGATTCAGACTAGGC, GCTGCTAGGTCAACTGATGGTCTGCTAAAGCTCG is higher in PBM binding z-score: 0.872 for the first, 2.91 for the second.

Going from TCTATTATTTGAAGGGCAACCGACGAGTCCGTTT to AGAATGCGGTTACCAAAGATCAGGGAAACGCTTG, the PBM binding z-score falls from 0.997 to 0.309.

Compared with ATACCAAGGTGATCGGGAGGTCGTTGATACTAAC, ATTCAAAGTTCATCTAGGTAACGTAAGATATGCT is higher in PBM binding z-score: 1.44 for the first, 4.46 for the second.

First: CCTCGGAGGACAACAGGGGGTCAGAGCTGCCAGA
Second: TCTATTAGTTGAAGGGCAACTGACGAGTCCGTTT
The PBM binding z-score of the first is higher: 3.24 for the first, 0.829 for the second.

Going from CCTAGCAGGCCATGGTCACTCAAGCATTTCGCTT to TCTGCTAGGTCAACGATGGTCAACTAATCTGCTA, the PBM binding z-score rises from -0.236 to 2.75.

The sequences below were run on THRa:RXRa (NR concentration 90 nM, RXRa partner concentration 90 nM) in the same assay as above.
How it was run: as §1

First: CCTTACGGGTCACTGACAGGTTAAAGCATTTGGA
Second: GATACAGGGACAAGGCCAGAGTACGCGTATTGAT
The PBM binding z-score of the first is higher: 2.9 for the first, 0.874 for the second.

Going from CGTCCTAGGTCAAGGTCAGTGAAAGAGACTCGAA to CCTACTGAGCCAAAGGTCATTGATTCCAATGCTC, the PBM binding z-score falls from 3.82 to 3.33.

Compared with CATACAGGGTCAGCCAGGCCAGAGTAGGGACGGC, GGAATGAGGGCAAAGTTGATAGCATCTGTCGACG is lower in PBM binding z-score: 3.36 for the first, 1.89 for the second.

First: CCGAGTAGGTTATCGGGCATTCAGGCAACGGTGA
Second: TAATATAGGTAAATGCTAGGTGAAAGTCCGATCT
The PBM binding z-score of the first is lower: 0.172 for the first, 1.4 for the second.

Going from CCTTACGGGTCACGATGTTATAGCACGACGAGCG to GCAGACAGCTGAAACGCAGGTAACTCAGGGTGGC, the PBM binding z-score falls from 2.88 to 0.284.

Going from TCAATGAGGTTATAAGATCAGGGAACGTTGCAAA to CCTAACGGGTCACTGACAGGTTATAGCATTTGGA, the PBM binding z-score rises from 1.84 to 2.46.

Going from CGTCCAAAGTCAATGCTAGGTCAGTGAAAGCATT to TCATATAGGTAAACAGGTGAAAGTTCGTAAGTTA, the PBM binding z-score falls from 2.01 to 1.4.

First: ACAGACAGGTAATGAAGGTAACTCAGGCTATCAT
Second: TCAGACAGGTGAAGGTAATTCAGGTACGCAGTCG
The PBM binding z-score of the first is lower: 1.14 for the first, 1.81 for the second.

Compared with CGAACTAGGTCAAGAGGTCAAAGTCCGCTTCCCG, CCTCGGAGGACAACAGGAGGTCGGAGCTGCCAGA is lower in PBM binding z-score: 4.34 for the first, 1.35 for the second.

First: AGAATGAGGTTATACGTAGATCAGGAAAGAAAGT
Second: GCGACTGGGTCAAAGCAGGTTACCATAAGGTTGG
The PBM binding z-score of the first is lower: 2.15 for the first, 4.65 for the second.

First: CATACAGGGTCAGGTAGGCCAGAGTAGGGACGGC
Second: TCTAGTTGGTCACGGAGGCCACACACGACGGGTA
The PBM binding z-score of the first is higher: 2.93 for the first, 0.977 for the second.

First: ACAGACAGGTGATGAAGGTAAGTCAGGCTATCAT
Second: GCTTGTAGATCTAGGTTAAGAAAGACTAAGCTAA
The PBM binding z-score of the first is higher: 0.617 for the first, 0.276 for the second.

First: ACAGACAGGTGATGAAGGTAACACAGGCTATCAT
Second: GCGACTGGGGCATCAGCAGGTTACCCTAACTTAA
The PBM binding z-score of the first is lower: 0.695 for the first, 1.29 for the second.

First: CGTCCAAGGTCAGCAGGTCTGTGAAAGCGACGTG
Second: ATCTCTAGGAAAGACTCAGTTCAGTGAAGAACGC
The PBM binding z-score of the first is higher: 3.45 for the first, 0.203 for the second.

Going from CAAACTCGGTCACCGGAAGGTCAAAGTCCGCATG to TCATATACGTAAACAGGTGAAAGTCCGTAAGTTA, the PBM binding z-score falls from 3.44 to 0.985.

First: ATATGTAGGTTAGCTGGGGTGATTCAGACTAGGC
Second: GCTGCTAGGTCAACTGATGGTCTGCTAAAGCTCG
The PBM binding z-score of the first is higher: 4.14 for the first, 2.83 for the second.

First: TCTATTATTTGAAGGGCAACCGACGAGTCCGTTT
Second: AGAATGCGGTTACCAAAGATCAGGGAAACGCTTG
The PBM binding z-score of the first is higher: 0.552 for the first, -0.323 for the second.

Going from ATACCAAGGTGATCGGGAGGTCGTTGATACTAAC to ATTCAAAGTTCATCTAGGTAACGTAAGATATGCT, the PBM binding z-score rises from 2.58 to 3.13.

First: CCTCGGAGGACAACAGGGGGTCAGAGCTGCCAGA
Second: TCTATTAGTTGAAGGGCAACTGACGAGTCCGTTT
The PBM binding z-score of the first is higher: 3.27 for the first, 0.242 for the second.

Going from CCTAGCAGGCCATGGTCACTCAAGCATTTCGCTT to TCTGCTAGGTCAACGATGGTCAACTAATCTGCTA, the PBM binding z-score rises from -0.37 to 3.24.
